Results taken from PubChem BioAssay AID1942 (Johns Hopkins Ion Channel Center, 2009).
Out of some 2,400 compounds screened, about 580 (24%) were called active.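 How the source made its calls: active means activity change at or above the mean plus 3 SD of buffer wells without dofetilide, per plate; inactive means the rest.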 These entries were drawn from the full list.

Target: Potassium voltage-gated channel subfamily KQT member 2 (Rattus norvegicus) (UniProt O88943)
Assay: KCNQ2 potentiation in CHO cells – cell-based, FluxOR thallium flux, counter-screen for hERG block protector project, confirmation (AID 1942);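 further: normalized value minus buffer-control mean plus three SD of buffer wells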
Conditions: FluxOR thallium flux fluorescence, at 10 µM, active compounds read high

Chain of Potassium voltage-gated channel subfamily KQT member 2 (Rattus norvegicus) (O88943 whole entry, looked up): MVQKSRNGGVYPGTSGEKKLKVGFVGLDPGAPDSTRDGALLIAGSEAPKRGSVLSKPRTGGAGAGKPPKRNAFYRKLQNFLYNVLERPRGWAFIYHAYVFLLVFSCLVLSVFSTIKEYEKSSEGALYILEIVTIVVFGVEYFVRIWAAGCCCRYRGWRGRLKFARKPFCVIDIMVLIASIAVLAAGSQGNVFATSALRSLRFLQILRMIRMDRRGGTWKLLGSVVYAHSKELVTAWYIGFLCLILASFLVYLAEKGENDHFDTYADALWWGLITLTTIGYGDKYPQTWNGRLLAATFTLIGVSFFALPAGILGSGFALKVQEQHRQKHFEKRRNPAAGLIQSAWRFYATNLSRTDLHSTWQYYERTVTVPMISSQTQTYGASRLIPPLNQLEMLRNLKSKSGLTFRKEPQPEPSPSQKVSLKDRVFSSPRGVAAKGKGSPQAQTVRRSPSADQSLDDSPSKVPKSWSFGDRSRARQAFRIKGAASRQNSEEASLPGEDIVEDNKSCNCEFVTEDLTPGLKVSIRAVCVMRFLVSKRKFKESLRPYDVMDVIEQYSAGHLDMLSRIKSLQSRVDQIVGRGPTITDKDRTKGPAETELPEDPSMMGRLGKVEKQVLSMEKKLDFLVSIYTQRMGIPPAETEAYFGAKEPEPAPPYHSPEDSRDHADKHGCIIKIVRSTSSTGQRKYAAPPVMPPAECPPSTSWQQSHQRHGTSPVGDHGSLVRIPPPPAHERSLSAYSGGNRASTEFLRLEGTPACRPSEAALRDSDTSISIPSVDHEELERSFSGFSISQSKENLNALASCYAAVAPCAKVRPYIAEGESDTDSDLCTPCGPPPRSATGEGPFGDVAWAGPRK

| Compound | activity change, less the hit threshold |
| --- | --- |
| Cc1ccc(C(C)C)c(OCc2n[nH]c(=S)o2)c1 | 10.8% (active) |
| CC(NC(=O)NC1CCCCC1)c1ccccc1 (stereo not given) | 26.3% (active) |
| CC(C)c1cccc(C(C)C)c1NC(=O)COC(=O)[C@H](C)NC(N)=O | -17.5% (inactive) |
| O=C(Nc1ccccc1C(=O)O)c1cncc(Br)c1 | -3% (inactive) |
| NC(=O)c1nsc(C(=O)N(CC(=O)NCc2ccccc2)c2ccc(F)cc2)c1N | -23.6% (inactive) |
| O=C(COc1ccc([N+](=O)[O-])cc1)Nc1cccnc1 | -27.2% (inactive) |
| Cc1cc(S(=O)(=O)Nc2ccc(C(=O)N3CCN(C(=O)c4ccco4)CC3)cc2)ccc1F | 3.4% (active) |
| CCC1(c2ccccc2)NC(=S)N(c2ccc(C)cc2)N1 (stereo not given) | 102% (active) |
| COc1ccc(C(CC(=O)O)NC(=O)C(c2ccccc2)c2ccccc2)cc1 (stereo not given) | -23.8% (inactive) |
| CC(C)(C)c1ccc(C(=O)CC(=O)c2cc(Cl)ccc2O)cc1 | -11.6% (inactive) |
| COc1cccc(C(=O)NNC(=O)C(=O)Nc2ccc(C)c(Cl)c2)c1 | 66.8% (active) |
| CC(Sc1n[nH]c(=O)[nH]c1=O)C(=O)OCc1ccccc1 (stereo not given) | -11.2% (inactive) |
| Oc1c(Br)cc(Cl)cc1C=Nc1ccccc1Br | 28.2% (active) |
| O=c1cc(O)c2sc(Nc3ccc(F)c(Cl)c3)nc2[nH]1 | -20.3% (inactive) |
| CCSC(=S)c1c(C)[nH]n(-c2ccccc2)c1=O | -4.2% (inactive) |
| C=CCn1c(=S)[nH]c2ccc(Br)cc2c1=O | 12.4% (active) |
| Fc1ccccc1N1CCN(c2cnc3ccccc3n2)CC1 | -14.5% (inactive) |
| C=C(C)CNC(=S)NN=C1c2ccccc2-c2ccccc21 | -7.1% (inactive) |
| CCOc1ccc(NC(=O)CSc2nc3nc(C)cc(C)n3n2)cc1 | -14.8% (inactive) |
| COCCNC(=O)CN(C(=O)c1ccc(N2CCCC2)nc1)c1ccccc1 | -18.5% (inactive) |
| C=CCN(CC=C)C(=S)NC(=O)c1ccc(OC)cc1 | 10.1% (active) |
| NC(=O)C1CCN(C(=O)CCC(=O)c2ccc(F)cc2)CC1 | -12.6% (inactive) |
| Cc1ccc(N=Cc2cc(Br)cc(Cl)c2O)cc1 | 5.8% (active) |
| O=C(CC1NCCNC1=O)Nc1ccc([N+](=O)[O-])cc1 (stereo not given) | -27.7% (inactive) |
| O=C(O)CCCCn1c(SCc2ccccc2Cl)nc2ccsc2c1=O | -5.9% (inactive) |
| CN(C(=S)NC(=O)c1ccccc1)C1CCCCC1 | 2% (active) |
| COc1ccc(Cc2c(O)nc(SCC(=O)NC(C)(C)C)[nH]c2=O)cc1 | -19.2% (inactive) |
| CCOc1ccc(C(=O)N(CN2CCCC2=O)c2ccc(C)cc2)cc1 | 21.8% (active) |
| COc1ccc(C(=O)N2CCN(Cc3ccc4c(c3)OCO4)CC2)cc1[N+](=O)[O-] | -19.3% (inactive) |
| O=C(NC(=S)Nc1ccccc1)c1cccs1 | 3.3% (active) |
